Measured values published in ChEMBL document CHEMBL1961873, “Compounds: GSK PKIS; Assays: Nanosyn kinase panel” (2012).

What follows are compounds tested against Dual specificity tyrosine-phosphorylation-regulated kinase 1B (Homo sapiens) (UniProt Q9Y463). Settings: at 1 µM.
Dual specificity tyrosine-phosphorylation-regulated kinase 1B (Homo sapiens), sequence (Q9Y463 whole entry, looked up): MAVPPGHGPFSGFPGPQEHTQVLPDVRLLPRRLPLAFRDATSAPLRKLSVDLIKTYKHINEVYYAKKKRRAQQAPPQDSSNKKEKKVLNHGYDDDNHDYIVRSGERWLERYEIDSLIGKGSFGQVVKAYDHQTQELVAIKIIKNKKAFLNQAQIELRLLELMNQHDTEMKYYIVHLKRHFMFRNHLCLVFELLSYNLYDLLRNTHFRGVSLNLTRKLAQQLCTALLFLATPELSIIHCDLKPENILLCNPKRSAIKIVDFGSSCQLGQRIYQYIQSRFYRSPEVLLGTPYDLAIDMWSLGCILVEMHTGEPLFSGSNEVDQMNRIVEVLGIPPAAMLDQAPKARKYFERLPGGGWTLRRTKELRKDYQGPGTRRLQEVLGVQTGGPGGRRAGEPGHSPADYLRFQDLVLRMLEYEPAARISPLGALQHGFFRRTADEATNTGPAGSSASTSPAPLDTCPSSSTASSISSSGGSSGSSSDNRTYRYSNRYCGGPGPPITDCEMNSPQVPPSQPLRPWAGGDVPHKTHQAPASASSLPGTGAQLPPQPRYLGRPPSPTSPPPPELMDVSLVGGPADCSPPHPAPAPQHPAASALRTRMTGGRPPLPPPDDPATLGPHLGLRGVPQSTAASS
In the case of Cc1ccc(C(=O)NC2CC2)cc1-c1ccc2[nH]ncc2c1, the inhibition is reported as 3.29%.
With OCc1ccc(-c2nc(-c3ccccn3)c(-c3ccc4c(c3)OCO4)[nH]2)cc1 the inhibition was 0.97%.
In the case of CC(C)c1ccc2c(c1)NC(=O)/C2=N/Nc1ccc(S(N)(=O)=O)cc1, the inhibition is reported as 4.99%.
For CN(C)C(=O)O[C@@H]1CN[C@@H](C#Cc2cc3ncnc(Nc4ccc(OCc5cccc(F)c5)c(Cl)c4)c3s2)C1, the inhibition was 1.08%.
Work on COc1cccc(-n2nc(C)c3c(N/N=C(\C)c4ccncc4)ncnc32)c1 yielded an inhibition of 8.31%.
Work on COC(=O)c1ccc2c(c1)C(=Cc1cc(Br)c(O)c(Br)c1)C(=O)N2 yielded an inhibition of 53.5%.
Oc1cccc(-c2nc(-c3ccccc3)[nH]c2-c2ccncc2)c1 gave an inhibition of 7.99%.
With NS(=O)(=O)c1ccc(N/N=C2\C(=O)Nc3ccc(Cl)cc32)cc1 the inhibition was 3.96%.
COC(=O)Nc1nc2cc(Oc3ccc(NC(=O)Nc4cccc(Br)c4)cc3)ccc2[nH]1 was tested, and the inhibition was 1.17%.
Work on COC(=O)c1cncc(/C=C/c2c(C)cc(O)cc2C)c1 yielded an inhibition of 4.47%.
Compound COc1cc(/C=N/Nc2ncnc3c2cnn3C(C)C)ccc1O has an inhibition of 7.69%.
Work on CCS(=O)(=O)c1ccc(OC)c(Nc2nccc(N(C)c3ccc4c(C)n[nH]c4c3)n2)c1 yielded an inhibition of -0.22%.
Work on [O-][S+]1CCN(Cc2ccc(-c3ccc4ncnc(Nc5ccc(OCc6ccccc6)c(Cl)c5)c4c3)o2)CC1 yielded an inhibition of 0.51%.
c1ccc(Cc2nc3ccc(Nc4ncnc5ccccc45)cc3[nH]2)cc1 gave an inhibition of 8.13%.
CCS(=O)(=O)c1ccc(OC)c(Nc2ncc(-c3cccc(OC)c3)o2)c1 showed an inhibition of 37.7%.
With CCn1c(-c2nonc2N)nc2ccc(F)cc21 the inhibition was 1.12%.
CN(C)c1cc2c(Nc3ccc4c(cnn4Cc4ccccc4)c3)ncnc2cn1 was tested, and the inhibition was 3.5%.
Compound COc1cc2ncnc(Nc3ccc4c(cnn4Cc4ccccc4)c3)c2cc1OC has an inhibition of 0.09%.
O=C1Nc2ccc(-c3cccnc3)cc2C1=Cc1cc(Br)c(O)c(Br)c1 gave an inhibition of 46.7%.
COc1cc2ncnc(Nc3ccc(C)c(O)c3)c2cc1OC was tested, and the inhibition was 4.18%.
Compound Cc1ccc2c(-c3ccnc(Nc4ccc5c(c4)OCCO5)n3)c(-c3ccc(C(F)(F)F)cc3)nn2n1 has an inhibition of 1.39%.
Work on Cc1ccc2c(-c3ccnc(Nc4cccc(C(F)(F)F)c4)n3)c(-c3ccccc3)nn2n1 yielded an inhibition of 2.46%.
Work on C[C@@H](Oc1cc(-n2cnc3ccc(OC[C@@H](O)CO)cc32)sc1C(N)=O)c1ccccc1Cl yielded an inhibition of 2.69%.
CN(C)CCCn1c(-c2nonc2N)nc2cnccc21 showed an inhibition of 4.52%.
For CN(c1ccc(NC(=O)Nc2ccc(OC(F)(F)F)cc2)cc1)c1ccnc(Nc2cccc(S(N)(=O)=O)c2)n1, the inhibition was -0.44%.
O=C1Nc2ccccc2/C1=C/Nc1ccc2[nH]c(=O)[nH]c2c1 was tested, and the inhibition was 16.1%.
Cc1ccc2c(c1)/C(=N/Nc1ccc(S(N)(=O)=O)cc1)C(=O)N2 showed an inhibition of 1.94%.
In the case of CCCN1CCCC(c2ccc(Nc3nc(Nc4cc(F)ccc4C(N)=O)c4cc[nH]c4n3)c(OC)c2)C1 (stereo not drawn), the inhibition is reported as 82.4%.
Nc1nccc(-c2c(-c3ccc(F)cc3)nn3cc(C(F)(F)F)ccc23)n1 was tested, and the inhibition was 0.98%.
NS(=O)(=O)c1ccc(-c2cc3ccncc3cc2OCc2ccccc2)cc1 showed an inhibition of 2.12%.
With NC(=O)c1sc(-n2cnc3ccccc32)cc1OCc1ccccc1Br the inhibition was 2.25%.
For O=S(=O)(CCOCc1ccc(-c2ccc3ncnc(Nc4ccc(OCc5cccc(F)c5)c(Cl)c4)c3c2)o1)c1ccccc1, the inhibition was 2.9%.
Compound Nc1ccc(C#Cc2cncnc2Nc2ccc(OCc3cccc(F)c3)c(Cl)c2)cc1 has an inhibition of 2.12%.
Work on ON=C1CCc2cc(-c3nc(C4CCNCC4)[nH]c3-c3ccncc3)ccc21 yielded an inhibition of -0.11%.

Each compound was assayed against T1, Dual specificity tyrosine-phosphorylation-regulated kinase 2 (Homo sapiens) (UniProt Q92630). Settings: at 0.1 µM.
T1 sequence (whole entry): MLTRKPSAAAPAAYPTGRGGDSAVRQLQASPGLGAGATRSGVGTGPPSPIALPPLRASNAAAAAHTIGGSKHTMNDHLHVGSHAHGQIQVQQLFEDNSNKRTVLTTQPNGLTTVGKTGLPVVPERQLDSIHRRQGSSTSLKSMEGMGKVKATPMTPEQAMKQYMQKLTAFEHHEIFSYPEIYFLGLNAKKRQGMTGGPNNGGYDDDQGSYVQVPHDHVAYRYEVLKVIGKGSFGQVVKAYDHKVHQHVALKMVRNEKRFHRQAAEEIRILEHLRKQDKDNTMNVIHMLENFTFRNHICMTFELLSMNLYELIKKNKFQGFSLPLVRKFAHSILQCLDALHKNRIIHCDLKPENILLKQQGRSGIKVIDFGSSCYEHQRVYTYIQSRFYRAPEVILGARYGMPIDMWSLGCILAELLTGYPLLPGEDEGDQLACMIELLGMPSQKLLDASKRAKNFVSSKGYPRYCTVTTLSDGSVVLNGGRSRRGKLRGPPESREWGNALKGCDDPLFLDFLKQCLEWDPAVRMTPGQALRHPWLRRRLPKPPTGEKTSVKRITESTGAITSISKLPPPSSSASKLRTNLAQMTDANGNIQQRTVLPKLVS
Compound Cc1ccc(C(=O)NC2CC2)cc1-c1ccc2[nH]ncc2c1 has an inhibition of -3.32%.
For OCc1ccc(-c2nc(-c3ccccn3)c(-c3ccc4c(c3)OCO4)[nH]2)cc1, the inhibition was 2.62%.
Work on CC(C)c1ccc2c(c1)NC(=O)/C2=N/Nc1ccc(S(N)(=O)=O)cc1 yielded an inhibition of 0.96%.
For CN(C)C(=O)O[C@@H]1CN[C@@H](C#Cc2cc3ncnc(Nc4ccc(OCc5cccc(F)c5)c(Cl)c4)c3s2)C1, the inhibition was -0.19%.
COc1cccc(-n2nc(C)c3c(N/N=C(\C)c4ccncc4)ncnc32)c1 showed an inhibition of 0.5%.
COC(=O)c1ccc2c(c1)C(=Cc1cc(Br)c(O)c(Br)c1)C(=O)N2 gave an inhibition of 5.68%.
For Oc1cccc(-c2nc(-c3ccccc3)[nH]c2-c2ccncc2)c1, the inhibition was 2.63%.
With NS(=O)(=O)c1ccc(N/N=C2\C(=O)Nc3ccc(Cl)cc32)cc1 the inhibition was 2.3%.
With COC(=O)Nc1nc2cc(Oc3ccc(NC(=O)Nc4cccc(Br)c4)cc3)ccc2[nH]1 the inhibition was 3.11%.
For COC(=O)c1cncc(/C=C/c2c(C)cc(O)cc2C)c1, the inhibition was 3.09%.
With COc1cc(/C=N/Nc2ncnc3c2cnn3C(C)C)ccc1O the inhibition was 1.46%.
CCS(=O)(=O)c1ccc(OC)c(Nc2nccc(N(C)c3ccc4c(C)n[nH]c4c3)n2)c1 was tested, and the inhibition was 2.84%.
With [O-][S+]1CCN(Cc2ccc(-c3ccc4ncnc(Nc5ccc(OCc6ccccc6)c(Cl)c5)c4c3)o2)CC1 the inhibition was 1.29%.
c1ccc(Cc2nc3ccc(Nc4ncnc5ccccc45)cc3[nH]2)cc1 was tested, and the inhibition was 1.99%.
CCS(=O)(=O)c1ccc(OC)c(Nc2ncc(-c3cccc(OC)c3)o2)c1 showed an inhibition of 3.86%.
CCn1c(-c2nonc2N)nc2ccc(F)cc21 showed an inhibition of 4.17%.
CN(C)c1cc2c(Nc3ccc4c(cnn4Cc4ccccc4)c3)ncnc2cn1 gave an inhibition of 2.42%.
COc1cc2ncnc(Nc3ccc4c(cnn4Cc4ccccc4)c3)c2cc1OC showed an inhibition of 2.37%.
With O=C1Nc2ccc(-c3cccnc3)cc2C1=Cc1cc(Br)c(O)c(Br)c1 the inhibition was 3.53%.
COc1cc2ncnc(Nc3ccc(C)c(O)c3)c2cc1OC gave an inhibition of 2.96%.
Cc1ccc2c(-c3ccnc(Nc4ccc5c(c4)OCCO5)n3)c(-c3ccc(C(F)(F)F)cc3)nn2n1 was tested, and the inhibition was -0.27%.
Cc1ccc2c(-c3ccnc(Nc4cccc(C(F)(F)F)c4)n3)c(-c3ccccc3)nn2n1 gave an inhibition of 4.31%.
C[C@@H](Oc1cc(-n2cnc3ccc(OC[C@@H](O)CO)cc32)sc1C(N)=O)c1ccccc1Cl was tested, and the inhibition was -1.33%.
For CN(C)CCCn1c(-c2nonc2N)nc2cnccc21, the inhibition was 2.75%.
Work on CN(c1ccc(NC(=O)Nc2ccc(OC(F)(F)F)cc2)cc1)c1ccnc(Nc2cccc(S(N)(=O)=O)c2)n1 yielded an inhibition of 2.23%.
O=C1Nc2ccccc2/C1=C/Nc1ccc2[nH]c(=O)[nH]c2c1 gave an inhibition of 4.31%.
Cc1ccc2c(c1)/C(=N/Nc1ccc(S(N)(=O)=O)cc1)C(=O)N2 gave an inhibition of 0.43%.
With CCCN1CCCC(c2ccc(Nc3nc(Nc4cc(F)ccc4C(N)=O)c4cc[nH]c4n3)c(OC)c2)C1 (stereo not drawn) the inhibition was 36.3%.
Compound Nc1nccc(-c2c(-c3ccc(F)cc3)nn3cc(C(F)(F)F)ccc23)n1 has an inhibition of 0.12%.
NS(=O)(=O)c1ccc(-c2cc3ccncc3cc2OCc2ccccc2)cc1 showed an inhibition of 2.46%.
With NC(=O)c1sc(-n2cnc3ccccc32)cc1OCc1ccccc1Br the inhibition was 3.45%.
Compound O=S(=O)(CCOCc1ccc(-c2ccc3ncnc(Nc4ccc(OCc5cccc(F)c5)c(Cl)c4)c3c2)o1)c1ccccc1 has an inhibition of 0.96%.
With Nc1ccc(C#Cc2cncnc2Nc2ccc(OCc3cccc(F)c3)c(Cl)c2)cc1 the inhibition was 1.74%.
With ON=C1CCc2cc(-c3nc(C4CCNCC4)[nH]c3-c3ccncc3)ccc21 the inhibition was -0.01%.
